The supplement of paper PMC11732987, “Enantioselective OTUD7B fragment discovery through chemoproteomics screening and high-throughput optimisation” (Communications Chemistry, 2025)

Legend:
Test in all cases: log2 ratio of Biotin-Ahx-Ub-VS probe labelling (fragment/DMSO); higher = less target engagement (more negative = stronger competition), active = hit call of the paper (q ≤ 0.05, log2 ratio ≤ -1)
Conditions in all cases: compound concentration: 200 uM; treatment time: 3 h
USP19 = target: T1, USP19 (UniProt O94966)
T1 sequence (whole entry): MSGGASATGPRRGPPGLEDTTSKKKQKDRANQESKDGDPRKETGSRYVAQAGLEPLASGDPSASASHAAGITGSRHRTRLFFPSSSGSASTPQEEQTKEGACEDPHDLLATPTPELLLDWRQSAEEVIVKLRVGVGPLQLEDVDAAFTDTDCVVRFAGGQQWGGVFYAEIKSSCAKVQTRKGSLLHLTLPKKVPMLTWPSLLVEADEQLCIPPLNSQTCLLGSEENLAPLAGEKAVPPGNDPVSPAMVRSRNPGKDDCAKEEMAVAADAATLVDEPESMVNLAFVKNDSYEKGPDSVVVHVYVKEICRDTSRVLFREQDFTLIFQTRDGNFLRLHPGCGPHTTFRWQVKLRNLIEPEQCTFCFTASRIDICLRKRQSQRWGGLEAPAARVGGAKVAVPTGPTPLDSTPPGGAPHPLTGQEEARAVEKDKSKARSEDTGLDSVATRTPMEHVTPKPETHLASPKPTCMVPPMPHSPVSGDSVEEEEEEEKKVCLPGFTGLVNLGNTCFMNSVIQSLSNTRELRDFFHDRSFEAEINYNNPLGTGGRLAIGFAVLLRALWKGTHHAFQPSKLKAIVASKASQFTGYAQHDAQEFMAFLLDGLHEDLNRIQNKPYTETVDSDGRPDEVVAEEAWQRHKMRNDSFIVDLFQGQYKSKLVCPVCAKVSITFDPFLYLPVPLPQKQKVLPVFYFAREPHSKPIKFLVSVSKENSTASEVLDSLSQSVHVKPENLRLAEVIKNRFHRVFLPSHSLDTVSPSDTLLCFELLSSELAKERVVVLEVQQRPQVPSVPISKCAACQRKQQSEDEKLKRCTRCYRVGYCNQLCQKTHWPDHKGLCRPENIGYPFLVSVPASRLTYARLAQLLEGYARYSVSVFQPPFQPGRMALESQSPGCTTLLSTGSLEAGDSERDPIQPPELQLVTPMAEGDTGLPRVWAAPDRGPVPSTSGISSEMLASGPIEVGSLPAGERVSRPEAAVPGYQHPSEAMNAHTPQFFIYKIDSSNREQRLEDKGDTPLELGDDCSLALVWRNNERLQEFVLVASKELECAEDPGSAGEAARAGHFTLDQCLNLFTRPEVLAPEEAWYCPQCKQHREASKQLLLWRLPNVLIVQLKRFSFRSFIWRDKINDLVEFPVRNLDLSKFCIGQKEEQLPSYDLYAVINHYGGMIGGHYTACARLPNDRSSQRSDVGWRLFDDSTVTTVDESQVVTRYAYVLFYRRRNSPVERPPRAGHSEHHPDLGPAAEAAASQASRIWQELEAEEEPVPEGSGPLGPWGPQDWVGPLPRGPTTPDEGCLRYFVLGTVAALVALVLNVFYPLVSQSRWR
Method in brief: (§1)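 Average log2 ratios of fragment over vehicle were obtained by unpaired t-test from global-median-normalised Spectronaut label-free quantities. Proteins with ≥2 unique peptides were included. HEK293T lysate (495 µg per sample) was treated in triplicate with fragment at 200 µM or vehicle for 3 h, then with Biotin-Ahx-Ub-VS at 0.5 µM final for 1 h, and labelled DUBs were NeutrAvidin-enriched and run by diaPASEF LC-MS/MS.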

USP22 = target: T2, USP22 (UniProt Q9UPT9)
T2 sequence (whole entry): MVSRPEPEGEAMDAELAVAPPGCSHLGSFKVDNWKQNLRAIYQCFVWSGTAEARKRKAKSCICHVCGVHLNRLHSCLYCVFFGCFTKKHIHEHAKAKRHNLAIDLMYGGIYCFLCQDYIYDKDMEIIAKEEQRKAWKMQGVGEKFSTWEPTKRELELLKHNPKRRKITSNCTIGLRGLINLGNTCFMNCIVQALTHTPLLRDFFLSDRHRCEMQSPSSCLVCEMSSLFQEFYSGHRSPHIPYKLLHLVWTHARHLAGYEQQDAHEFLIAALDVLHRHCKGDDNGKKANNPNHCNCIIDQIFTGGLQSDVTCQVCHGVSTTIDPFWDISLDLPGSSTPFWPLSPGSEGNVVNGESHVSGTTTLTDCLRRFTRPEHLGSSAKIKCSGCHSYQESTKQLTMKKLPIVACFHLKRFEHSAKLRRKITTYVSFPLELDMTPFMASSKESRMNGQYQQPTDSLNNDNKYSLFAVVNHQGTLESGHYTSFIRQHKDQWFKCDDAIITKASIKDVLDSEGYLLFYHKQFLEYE
Method in brief: as §1

USP24 = USP24 (UniProt Q9UPU5)
Method in brief: as §1

USP25 = target: T3, USP25 (UniProt Q9UHP3)
T3 sequence (whole entry): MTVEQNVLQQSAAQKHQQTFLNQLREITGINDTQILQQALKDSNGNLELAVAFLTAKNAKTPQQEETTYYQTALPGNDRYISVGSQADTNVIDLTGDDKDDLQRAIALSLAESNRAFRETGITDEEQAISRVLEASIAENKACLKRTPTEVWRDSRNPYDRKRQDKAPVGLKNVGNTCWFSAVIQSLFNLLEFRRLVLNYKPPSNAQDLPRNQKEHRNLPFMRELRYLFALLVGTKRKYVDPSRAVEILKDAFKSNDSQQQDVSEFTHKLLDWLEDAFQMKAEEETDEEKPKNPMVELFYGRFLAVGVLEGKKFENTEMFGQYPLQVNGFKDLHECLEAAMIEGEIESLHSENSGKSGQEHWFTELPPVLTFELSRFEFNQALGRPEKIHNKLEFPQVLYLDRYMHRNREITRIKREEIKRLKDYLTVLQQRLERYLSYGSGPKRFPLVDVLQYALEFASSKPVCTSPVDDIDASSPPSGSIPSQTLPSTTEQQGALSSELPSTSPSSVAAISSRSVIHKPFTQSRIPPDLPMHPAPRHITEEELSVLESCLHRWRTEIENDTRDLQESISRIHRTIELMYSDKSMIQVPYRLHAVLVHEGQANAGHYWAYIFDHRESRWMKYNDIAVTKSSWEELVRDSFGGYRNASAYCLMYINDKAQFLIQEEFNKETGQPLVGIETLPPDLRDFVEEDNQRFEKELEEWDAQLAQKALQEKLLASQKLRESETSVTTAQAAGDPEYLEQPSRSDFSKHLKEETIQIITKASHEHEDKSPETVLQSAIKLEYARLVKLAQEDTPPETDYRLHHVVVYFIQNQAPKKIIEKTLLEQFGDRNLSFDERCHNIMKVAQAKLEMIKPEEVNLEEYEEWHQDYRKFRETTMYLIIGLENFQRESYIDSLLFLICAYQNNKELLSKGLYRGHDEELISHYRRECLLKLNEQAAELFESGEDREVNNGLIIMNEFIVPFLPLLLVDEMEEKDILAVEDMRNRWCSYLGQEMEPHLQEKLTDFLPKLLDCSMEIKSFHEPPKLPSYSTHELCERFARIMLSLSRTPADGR
Method in brief: as §1

USP28 = target: T4, USP28 (UniProt Q96RU2)
T4 sequence (whole entry): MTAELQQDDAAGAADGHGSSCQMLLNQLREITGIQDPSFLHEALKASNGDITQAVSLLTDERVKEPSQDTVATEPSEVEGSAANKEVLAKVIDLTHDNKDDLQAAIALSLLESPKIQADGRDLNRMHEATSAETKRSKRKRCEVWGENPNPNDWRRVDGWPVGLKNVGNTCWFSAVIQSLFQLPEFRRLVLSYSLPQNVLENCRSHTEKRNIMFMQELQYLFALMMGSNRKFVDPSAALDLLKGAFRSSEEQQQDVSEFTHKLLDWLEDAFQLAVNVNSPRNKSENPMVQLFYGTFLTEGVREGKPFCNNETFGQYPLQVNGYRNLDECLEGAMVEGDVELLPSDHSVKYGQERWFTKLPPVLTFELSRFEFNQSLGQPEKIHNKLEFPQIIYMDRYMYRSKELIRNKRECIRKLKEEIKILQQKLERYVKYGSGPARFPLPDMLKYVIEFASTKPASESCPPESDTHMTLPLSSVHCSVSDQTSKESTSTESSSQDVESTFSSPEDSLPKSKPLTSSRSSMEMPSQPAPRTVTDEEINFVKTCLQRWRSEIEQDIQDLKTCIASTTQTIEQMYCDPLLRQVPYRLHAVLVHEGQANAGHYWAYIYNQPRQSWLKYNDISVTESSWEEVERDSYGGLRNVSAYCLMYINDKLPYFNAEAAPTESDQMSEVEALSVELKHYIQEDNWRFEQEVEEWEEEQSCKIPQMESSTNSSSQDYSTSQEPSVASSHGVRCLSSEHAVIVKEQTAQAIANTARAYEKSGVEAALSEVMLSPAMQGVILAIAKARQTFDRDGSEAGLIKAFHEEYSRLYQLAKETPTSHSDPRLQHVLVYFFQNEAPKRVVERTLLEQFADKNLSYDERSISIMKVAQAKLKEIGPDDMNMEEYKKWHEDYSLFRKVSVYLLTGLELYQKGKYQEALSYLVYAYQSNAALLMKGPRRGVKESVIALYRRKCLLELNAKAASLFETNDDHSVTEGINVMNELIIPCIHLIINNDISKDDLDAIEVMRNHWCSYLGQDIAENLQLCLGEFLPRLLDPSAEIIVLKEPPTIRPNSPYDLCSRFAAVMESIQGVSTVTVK
Method in brief: as §1

Measured: log2 ratio of Biotin-Ahx-Ub-VS probe labelling

USP24, sequence (Q9UPU5 whole entry): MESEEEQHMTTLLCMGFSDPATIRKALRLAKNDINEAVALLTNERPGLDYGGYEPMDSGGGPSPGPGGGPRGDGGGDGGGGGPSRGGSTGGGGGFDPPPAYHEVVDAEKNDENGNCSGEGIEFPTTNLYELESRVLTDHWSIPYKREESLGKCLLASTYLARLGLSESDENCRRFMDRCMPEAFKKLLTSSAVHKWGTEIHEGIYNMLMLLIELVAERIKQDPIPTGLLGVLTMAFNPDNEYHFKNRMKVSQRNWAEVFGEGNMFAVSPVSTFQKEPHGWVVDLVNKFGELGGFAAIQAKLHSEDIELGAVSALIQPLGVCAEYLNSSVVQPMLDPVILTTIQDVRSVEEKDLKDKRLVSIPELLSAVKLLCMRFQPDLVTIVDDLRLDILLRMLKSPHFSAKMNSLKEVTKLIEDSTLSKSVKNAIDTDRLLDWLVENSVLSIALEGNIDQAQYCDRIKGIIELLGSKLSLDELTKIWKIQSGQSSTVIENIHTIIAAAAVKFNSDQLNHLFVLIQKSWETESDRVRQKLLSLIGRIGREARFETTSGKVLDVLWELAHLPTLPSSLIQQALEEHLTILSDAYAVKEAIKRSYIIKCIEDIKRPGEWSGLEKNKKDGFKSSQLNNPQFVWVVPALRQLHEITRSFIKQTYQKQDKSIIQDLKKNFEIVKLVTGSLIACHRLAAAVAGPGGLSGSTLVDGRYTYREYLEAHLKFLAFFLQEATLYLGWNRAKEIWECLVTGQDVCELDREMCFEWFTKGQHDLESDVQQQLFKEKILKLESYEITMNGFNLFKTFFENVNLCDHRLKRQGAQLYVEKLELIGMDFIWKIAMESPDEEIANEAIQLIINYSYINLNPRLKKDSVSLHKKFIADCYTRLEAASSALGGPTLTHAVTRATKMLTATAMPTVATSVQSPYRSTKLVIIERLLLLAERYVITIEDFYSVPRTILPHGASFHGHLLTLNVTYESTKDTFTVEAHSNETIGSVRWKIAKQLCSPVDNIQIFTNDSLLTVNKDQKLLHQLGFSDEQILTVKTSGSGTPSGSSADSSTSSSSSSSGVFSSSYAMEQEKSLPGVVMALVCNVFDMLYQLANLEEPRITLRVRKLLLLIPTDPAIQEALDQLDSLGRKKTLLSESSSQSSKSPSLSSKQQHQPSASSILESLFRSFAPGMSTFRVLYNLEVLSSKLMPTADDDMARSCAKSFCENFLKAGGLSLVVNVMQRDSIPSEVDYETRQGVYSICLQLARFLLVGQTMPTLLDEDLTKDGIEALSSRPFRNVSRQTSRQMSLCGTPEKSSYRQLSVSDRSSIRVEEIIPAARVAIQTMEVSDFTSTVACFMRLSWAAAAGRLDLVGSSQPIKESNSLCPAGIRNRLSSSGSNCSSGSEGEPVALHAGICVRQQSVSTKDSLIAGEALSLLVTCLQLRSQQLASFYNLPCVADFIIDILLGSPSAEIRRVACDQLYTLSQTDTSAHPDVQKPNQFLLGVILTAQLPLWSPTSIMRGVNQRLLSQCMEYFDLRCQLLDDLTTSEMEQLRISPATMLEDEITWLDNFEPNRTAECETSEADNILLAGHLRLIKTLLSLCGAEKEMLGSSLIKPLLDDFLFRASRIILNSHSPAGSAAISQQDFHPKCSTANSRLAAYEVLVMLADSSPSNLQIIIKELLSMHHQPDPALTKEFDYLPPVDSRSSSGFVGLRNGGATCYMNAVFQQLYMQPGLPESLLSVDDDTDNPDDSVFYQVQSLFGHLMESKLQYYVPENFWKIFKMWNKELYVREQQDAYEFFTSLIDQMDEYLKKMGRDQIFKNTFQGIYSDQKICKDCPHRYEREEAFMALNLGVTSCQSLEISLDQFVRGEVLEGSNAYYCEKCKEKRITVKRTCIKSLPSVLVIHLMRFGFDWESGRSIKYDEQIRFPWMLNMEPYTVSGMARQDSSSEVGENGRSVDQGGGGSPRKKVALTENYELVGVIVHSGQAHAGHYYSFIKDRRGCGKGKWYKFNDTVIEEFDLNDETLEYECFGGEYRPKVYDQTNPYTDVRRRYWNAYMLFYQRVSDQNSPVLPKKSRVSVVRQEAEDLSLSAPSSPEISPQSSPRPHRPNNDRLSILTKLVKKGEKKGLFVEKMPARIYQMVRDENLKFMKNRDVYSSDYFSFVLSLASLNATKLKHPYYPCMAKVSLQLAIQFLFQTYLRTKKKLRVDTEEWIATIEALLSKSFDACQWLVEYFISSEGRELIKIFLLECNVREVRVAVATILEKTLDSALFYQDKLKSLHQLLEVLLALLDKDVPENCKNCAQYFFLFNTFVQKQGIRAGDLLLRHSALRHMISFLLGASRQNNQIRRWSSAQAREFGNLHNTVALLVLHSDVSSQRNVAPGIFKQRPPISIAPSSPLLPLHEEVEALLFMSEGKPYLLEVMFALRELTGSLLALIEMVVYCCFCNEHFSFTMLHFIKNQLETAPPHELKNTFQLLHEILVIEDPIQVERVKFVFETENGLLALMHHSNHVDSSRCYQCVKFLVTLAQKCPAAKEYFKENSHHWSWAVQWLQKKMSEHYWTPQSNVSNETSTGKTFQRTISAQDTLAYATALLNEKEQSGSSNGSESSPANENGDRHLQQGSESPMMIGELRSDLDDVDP

Cc1ccc(C)c(Oc2ccc(CNC(=O)CCl)cn2)c1.Cl
inactive: USP19 -0.382 | USP22 -0.856 | USP24 -0.83 | USP25 -0.627 | USP28 -0.765
